According to PubChem BioAssay (NCI):
This is part of a sample that, as a whole, favours compounds with a hit. Of some 79,000 tested, about 15% had one in any assay. No stated cut-off is given here; in the data, active means growth inhibition above about 70%; inactive means the rest.

How the values were obtained:
[1] = NCI Yeast Anticancer Drug Screen. Data for the rad50 strain (AID 155);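 further: 0% = growth of vehicle-only cultures of the same strain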; settings: S. cerevisiae rad50 strain growth inhibition; at 50.0 µM; hits give high values
Method in brief: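 A DNA repair-deficient yeast mutant serves as the test organism; compound-induced growth inhibition is calculated against vehicle-treated cells.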

[2] = NCI Yeast Anticancer Drug Screen. Data for the mec2-1 strain (AID 157); settings: S. cerevisiae mec2-1 strain, at 50.0 µM, hits give high values
Method in brief: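 Using mec2-1 yeast: add compound, measure growth, express inhibition versus vehicle-treated cultures.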

[3] = NCI Yeast Anticancer Drug Screen. Data for the sgs1 mgt1 strain (AID 161);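 further: 0% = growth of cultures given vehicle only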; settings: S. cerevisiae sgs1 mgt1 strain, at 50.0 µM, hits give high values
Method in brief: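 This yeast growth screen uses a strain with defined DNA-repair lesions; compound-treated growth is compared with vehicle-treated growth.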

[4] = NCI Yeast Anticancer Drug Screen. Data for the cln2 rad14 strain (AID 165);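 further: 0% = growth equal to vehicle treated cultures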; settings: S. cerevisiae cln2 rad14 strain, at 50.0 µM, hits give high values
Method in brief: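 Yeast strain cln2 rad14, bearing defects in cell cycle control and DNA repair, serves as the test system; values reflect growth inhibition compared with vehicle.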

[5] = NCI Yeast Anticancer Drug Screen. Data for the bub3 strain (AID 167); settings: S. cerevisiae bub3 mutant strain, at 50.0 µM, hits give high values
Method in brief: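 Inhibition values come from growth of compound-treated mutant yeast normalised to vehicle-treated controls.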

[6] = NCI Yeast Anticancer Drug Screen. Data for the mlh1 rad18 strain (AID 175); settings: S. cerevisiae mlh1 rad18 strain growth inhibition; at 50.0 µM; hits give high values
Method in brief: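 Steps: expose repair-defective yeast to compound; measure growth; express inhibition against vehicle-treated controls.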

Measured: growth inhibition

NC(=O)CO
inactive: [1] 22.2% | [2] -15.9% | [3] 17.6% | [4] 5.35% | [5] 5.7% | [6] 19.5%

CN(CC1NCCCC1O)C12CC3CC(CC(C3)C1)C2 (stereo not given)
inactive: [1] 0.5% | [2] -6.65% | [3] 12.4% | [4] 12% | [5] 7% | [6] -4.35%

NC(C1SCCS1)C(O)C(O)C(O)CO (stereo not given)
inactive: [1] -5.55% | [2] -27.6% | [3] -1.9% | [4] -3.7% | [5] 3.1% | [6] -3.95%

O=S(=O)(O)c1cccc(/C(=N\Nc2ccccn2)c2ccccn2)c1
inactive: [1] 44% | [2] 25.9% | [3] 59.8% | [4] 40.5% | [5] 51.5% | [6] 45.4%

OC1c2ccccc2-c2ccc(N(Cc3ccccc3)Cc3ccccc3)cc21 (stereo not given)
inactive: [1] 6.95% | [2] 11.4% | [3] 3.75% | [4] 30.8% | [5] -9% | [6] 23.8%

COc1ccc(N=Cc2ccc(C=Nc3ccc(OC)cc3)cc2)cc1
inactive: [1] 23.2% | [2] 2.25% | [3] 21.3% | [4] -0.95% | [5] 20.1% | [6] 19.9%

CC(C)(Oc1ccc(Cl)cc1)C(=O)NC1CC(C)(C)N(O)C(C)(C)C1
inactive: [1] -0.4% | [2] 4.95% | [3] -13.2% | [4] -48.5% | [5] -43.2% | [6] -18.4%

CCOC(=O)c1c(C)[nH]c(=S)c(C#N)c1-c1cccc2ccccc12
inactive: [1] -10% | [2] 9.45% | [3] 38% | [4] -12.6% | [5] 17.8% | [6] -31.3%

CCN(CC)c1nc(NNS(=O)(=O)c2ccccc2)nc(N(CC)CC)n1
inactive: [1] -3.6% | [2] -5.2% | [3] 4.3% | [4] -13.1% | [5] -4.3% | [6] 11%

O=C1NC2CCC(NC(=O)N1c1ccccc1)C1=C2C1
inactive: [1] -28.6% | [2] -8.85% | [3] -5.7% | [4] -0.8% | [5] -3.4% | [6] -32.1%

COc1c2c(c3ccccc3c1O)C1C=CC2C1 (stereo not given)
inactive: [1] 7.6% | [2] 7.6% | [3] -37.7% | [4] -5.25% | [5] 0.25% | [6] -16.3%

Cc1ccc(S(=O)(=O)C2(NC(=O)c3ccc(Cl)cc3)CC2)cc1
inactive: [1] 10.6% | [2] 15.5% | [3] -6.9% | [4] 5.4% | [5] -11.5% | [6] -2.4%

O=C(Nc1ccc(Cl)cc1)Oc1ccc(Br)cc1Br
inactive: [1] 10.9% | [2] -3.95% | [3] 10.7% | [4] 4.65% | [5] -2.7% | [6] 13.2%

COc1ccc(CCC(O)c2ccccc2)cc1 (stereo not given)
inactive: [1] 25.7% | [2] 20.4% | [3] 3.65% | [4] 16.1% | [5] 19.3% | [6] 16.1%

c1cc2nc(c1)CSCCCCCCCSC2
inactive: [1] 2.05% | [2] 45% | [3] 30.2% | [4] -3.45% | [5] 52.4% | [6] 23.2%

O=[N+]([O-])c1ccn(O)c(=Nc2ccccc2)c1
inactive: [1] 1.7% | [2] 11.2% | [3] 5.45% | [4] -32.5% | [5] -14.9% | [6] 20.4%

CC(C)(C)C(=O)c1ccc(-c2ccccc2)cc1
inactive: [1] 17.4% | [2] -5.55% | [3] -6.45% | [4] -56.3% | [5] 6.7% | [6] -2.1%

[N-]=[N+]=NC[C@H]1OCO[C@H](CN=[N+]=[N-])[C@@H](OCCOCCCl)[C@@H]1OCCOCCCl
inactive: [1] -13.1% | [2] -23.4% | [3] -10.6% | [4] -21.1% | [5] -28.8% | [6] -15.8%

Nc1c2c(cc3c1C(=O)c1ccccc1C3=O)OCO2
inactive: [1] 47.8% | [2] 20% | [3] 29.4% | [4] 16.2% | [5] 22% | [6] 39%

O=[N+]([O-])c1ccc(Cl)c2cccnc12
inactive: [1] 27.2% | [2] -7.65% | [3] -0.15% | [4] 7.3% | [5] 0.45% | [6] 50.4%
